KDM5B inh = inhibitors of human KDM5B histone demethylase; KDM5B demethylase, FDH-coupled NADH fluorescence (FDH is formaldehyde dehydrogenase); Potency, µM (doses to about 57.7 µM), usual class: inhibitors; 220,000 compounds, 2.6% hits; AID 1347165; active = well fitted inhibition curve with a large enough effect; also: 0% is about no effect; nearly all actives have a fitted effect of over 70% in size
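Inhibition is measured as reduced NADH fluorescence generation from FDH coupling to formaldehyde release. Truncated KDM5BΔAP at 200 nM final acts on H3K4me3 peptide (12.5 µM in substrate mix) in pH 7.5 HEPES buffer with Tween-20, 30 min, room temperature.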
* = called active by the depositor; i = inactive; ! = not active in a repeat. The sample as a whole holds a higher share of hits than the screen did. Potency is read from the fitted curve at half-maximal effect.

SMILES | KDM5B inh
O=C1c2cnc(-c3cc4ccccc4o3)nc2OCCN1c1ccccc1 | 22µM*
COc1ccc(N2CC(c3noc(-c4ccccc4F)n3)CC2=O)cc1OC (centres undefined) | i
Cc1cccc(NC(=O)CSC2=C(C#N)C3(CCC(C(C)(C)C)CC3)C(C#N)C(=O)N2)c1 (centres undefined) | i
CC(=O)c1cccc(NC(=O)C(C)Sc2nc3ccc(Cl)cc3c(=O)n2CC(C)C)c1 (centres undefined) | i
COc1cc(C#N)ccc1OCc1ccccc1Br | i
N#Cc1ccc(-c2c(-c3ccccc3)ncn2CCNc2cccnc2)cc1 | 28µM*
O=C(C[C@@H]1CCNC[C@@H]1Cc1cc(-c2ccc(F)cc2)on1)Nc1nccs1 | i
COCCn1cnc2ccc(-c3ccsc3)nc2c1=O | 35µM*
O=C(Cc1n[nH]c(=O)c2ccccc12)Nc1cccc2ccccc12 | i
O=C(Cc1coc2cc3c(cc12)CCC3)OCCOc1ccccc1 | i
COCC(=O)N1CCN(Cc2nc(-c3cccs3)oc2C)CC1 | i
COc1cccc(C2CNC(=O)c3nc(-c4ccc(C(=O)N(C)C)o4)[nH]c3C2)c1 (centres undefined) | 28µM*
CN1CCCCC12Cc1ccccc1CN(C(=O)C1CCCC1)C2 (centres undefined) | i
O=C(CCc1nnn2c1CN(C(=O)c1cccc3[nH]ccc13)CC2)N1CCCC1 | 28µM*
Fc1ccc(CN2CCCN(Cc3nnsc3Cl)CC2)cc1 | i
Cc1cccc2c1ccn2CCC(=O)Nc1nnc(CC(C)C)s1 | i
COc1cc(CNC(=O)c2c(C)noc2-c2cc(OC)c(OC)c(OC)c2)cc(OC)c1 | 28µM*
Cc1ccc(NC(=O)Nc2c(N3CCCC3)c3ccccc3oc2=O)cc1F | i
Cn1ccc2c(C(=O)NCCc3cnc[nH]3)nc(-c3ccccc3)cc21 | i
CCC(C(=O)NCc1nnc2c(-c3nc(C)no3)cccn12)c1ccccc1 (centres undefined) | 32µM*
O=C(c1cc(Br)cn2ccnc12)N1CCOCC1 | 28µM*!
O=C(NCc1ccc2c(c1)OCO2)c1nc(-c2cccc(C(F)(F)F)c2)c2cnccn12 | 28µM*
COCC(=O)Nc1ccc(-c2noc([C@@H]3CCCN3Cc3ccc(NC(C)=O)cc3)n2)cn1 | i
CCOC(=O)c1ccc(NCc2c(Cl)cccc2Cl)cc1 | i
CCc1ccc(Nc2nc(-c3ccccc3F)no2)cc1 | i
SMILES | KDM5B inh
CCN1CCCC1CNC(=O)C(=O)Nc1cccc2[nH]ccc12 (centres undefined) | i
CN1C(=O)CO[C@H]2CN(c3ccc(C#N)cn3)C[C@H]21 | 35µM*
O=C(CCCc1nc(-c2ccccc2)no1)Nc1cccc(S(=O)(=O)N2CCOCC2)c1 | i
CCOC(=O)c1cnc(SCC(=O)Nc2cccc(Cl)c2C)nc1N | i
O=C(Cc1cccc(F)c1)NCCn1ccn2nc(-c3ccc(F)cc3)cc2c1=O | i
Cc1ccccc1-c1cc(C(=O)NCc2cnn(C)c2)c2c(c1)N(C)CCO2 | 32µM*
CC(C)(C)CC(=O)N[C@H]1C[C@H]2C(=O)Nc3ccc(-c4cccs4)cc3C(=O)N2C1 | 18µM*
CCS(=O)(=O)N1CC(=O)N(c2ccc(C(C)C)cc2)C(C)(C(=O)NCc2ccc(F)cc2)C1 (centres undefined) | i
c1ccc(CC2CCN(Cc3nnc4cc(-c5nc(-c6ccccc6)no5)ccn34)CC2)cc1 | i
Cc1noc(C)c1S(=O)(=O)N1C[C@@H](Oc2ccccc2)C[C@H]1C(=O)N1CCCC1 | i
CNC(=O)NC(=O)CCN(C)Cc1ccc(C(C)C)cc1 | i
O=C(COC(=O)c1cc(S(=O)(=O)N2CCOCC2)ccc1N1CCCCC1)NC1CC1 | i
CCCOC(=O)c1nc2ccccc2nc1NCc1ccc2c(c1)OCO2 | i
CCN(CC)CCCNc1oc(-c2ccccc2)nc1C#N | i
Cc1noc2c(NC(C)C)cc(-c3cccs3)nc12 | i
O=C1c2ccccc2S(=O)(=O)N1Cc1nc(-c2ccc(Cl)cc2Cl)cs1 | i
NC(=O)c1cccc(-c2ncc3c(n2)OCCN(c2ccccc2)C3=O)c1 | i
O=C(OCC(=O)c1cccs1)c1ccc(O)cc1 | i
O=C(NC1CCCC1)C1CCCN(C(=O)Cc2c[nH]c3ccccc23)C1 (centres undefined) | i
CN(CC(=O)Nc1ccc(Cl)c(C(F)(F)F)c1)Cc1cc(Cl)cc2c1OCOC2 | i
CC(C)c1nc2nccc(-c3ccccc3)n2n1 | 28µM*
COc1cccc(CN2CCC3(CC2)CC(O)CCO3)n1 (centres undefined) | i
CC(Oc1ccccc1C#N)C(=O)NC1CC1 (centres undefined) | i
COc1cc(/C=C(\C#N)C(=O)c2ccc(C)cc2)ccc1OCc1ccc(Cl)cc1Cl | i
CC(Cc1cccs1)N(Cc1ccccc1)C(=O)c1cccc(S(=O)(=O)N2CCCC2)c1 (centres undefined) | i
COc1cc(OC)cc(C(=O)Nc2ccccc2C(=O)NCc2cccnc2)c1 | i
